Some test systems named below: HCT-15 colon; HT29 colon; SNB-75 CNS; SNB-19 CNS; U251 CNS; PC-3 prostate; SK-MEL-5 melanoma; UACC-62 melanoma; LOX IMVI melanoma; SK-MEL-28 melanoma; SK-MEL-2 melanoma; EKVX NSCLC; SN12C renal; UO-31 renal; TK-10 renal; ACHN renal; CAKI-1 renal; A498 renal; CCRF-CEM leukemia; MOLT-4 leukemia.
Assay in all cases: NCI-60 one-dose screen, 48 h (100 = growth as untreated, 0 = no growth, -100 = all killed)
What all share (settings): 10 µM unless noted

Compounds without any hit were thinned out: in the full panel of roughly 83,000, 20% have a hit.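 Treatment: one concentration, 48 hours, 96-well format. Scoring: percent growth, with anything below 10 considered active.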 A number with no mark means an inactive call. The source made the active and inactive calls.

`CC1=C(C)C(=O)C(Nc2ccc(C)c(C)c2)=C(Br)C1=O`: the growth with HCT-15 colon is 92.3%; in the assay with HT29 colon, 107%; with SNB-75 CNS, 73.2%; with SNB-19 CNS, 97.4%; with U251 CNS, 102%; in the assay with PC-3 prostate it was 85%. The growth in the assay with SK-MEL-5 melanoma was 89.1%; in the assay on UACC-62 melanoma, 96.4%; in the assay on LOX IMVI melanoma it was -54.6% (active); with SK-MEL-28 melanoma, 111%; in the assay with SK-MEL-2 melanoma, 112%; in the assay with EKVX NSCLC, 34.2%. In addition, the growth with SN12C renal was 98.7%; with UO-31 renal it was 90.8%; with TK-10 renal it was 157%; in the assay on ACHN renal, 102%; in the assay with CAKI-1 renal, 94%; in the assay on A498 renal, 91.1%. Moreover, the growth in the assay on CCRF-CEM leukemia was -16.8% (active); in the assay with MOLT-4 leukemia, -14.7% (active).
Take `CCN(CC)S(=O)(=O)c1ccc(-c2nc(C(Cl)Cl)nc3cc(-c4ccc(F)cc4)nn23)cc1`: the growth in the assay on HCT-15 colon was 23.3%; in the assay with HT29 colon it was 4.77% (active); in the assay on SNB-75 CNS, 56.5%; in the assay on SNB-19 CNS, 40.2%; in the assay with U251 CNS it was 17.7%; in the assay with PC-3 prostate it was 18.6%. Further, the growth in the assay with SK-MEL-5 melanoma was 83.3%; in the assay on UACC-62 melanoma it was 54.2%; in the assay on LOX IMVI melanoma, 32%; in the assay with SK-MEL-28 melanoma, 27.9%; in the assay with SK-MEL-2 melanoma, 82.3%; in the assay with EKVX NSCLC, 32%. In addition, the growth in the assay with SN12C renal is 67.6%; in the assay on UO-31 renal it was 27.6%; in the assay with TK-10 renal it was 49.9%; in the assay with ACHN renal, 0.483% (active); with CAKI-1 renal it was 12%; in the assay on A498 renal it was 56.2%. For the same molecule, the growth in the assay on CCRF-CEM leukemia is 73.9%; in the assay on MOLT-4 leukemia, 56.6%.
As for `CCNCCOc1ccc(/C(=C(/CC)c2ccc(Cl)cc2)c2ccc(OCCCN(C)C)cc2)cc1`, the growth in the assay with HCT-15 colon is -84.8% (active); with HT29 colon it was -36.4% (active); in the assay on SNB-75 CNS, -71.1% (active); with SNB-19 CNS it was -86% (active); in the assay with U251 CNS it was -70.7% (active); with PC-3 prostate it was -56.4% (active). Also, the growth was -95.2% (active) in the assay on SK-MEL-5 melanoma; -90% (active) with UACC-62 melanoma; -89.2% (active) in the assay on LOX IMVI melanoma; -94.3% (active) in the assay on SK-MEL-28 melanoma; -84% (active) with SK-MEL-2 melanoma; -84.4% (active) with EKVX NSCLC. The growth is -85.6% (active) in the assay with SN12C renal; -95.6% (active) with UO-31 renal; -89.8% (active) with TK-10 renal; -98% (active) with ACHN renal; -75.1% (active) with CAKI-1 renal; -86.3% (active) in the assay on A498 renal. Moreover, the results for the growth in the assay on CCRF-CEM leukemia and in the assay on MOLT-4 leukemia were -37.5% (active) and -62.6% (active), respectively.
`CN1CCN(c2ccc(Nc3nc(NCCCNS(=O)(=O)c4cccc5ccccc45)c4sccc4n3)cc2)CC1`: the growth in the assay with HCT-15 colon was -32.8% (active); with HT29 colon it was -62.1% (active); with SNB-75 CNS it was -36.9% (active); in the assay with SNB-19 CNS, 35.7%; with U251 CNS, -74.4% (active); in the assay with PC-3 prostate, 29.1%. In addition, the growth in the assay with SK-MEL-5 melanoma is -95.3% (active); with UACC-62 melanoma it was -61% (active); in the assay with LOX IMVI melanoma, -85.2% (active); in the assay with SK-MEL-28 melanoma, -80.9% (active); with SK-MEL-2 melanoma, -81.7% (active); in the assay on EKVX NSCLC, 36.1%. Further, the growth was -3.36% (active) in the assay on SN12C renal; -51.1% (active) in the assay on UO-31 renal; -40.6% (active) in the assay with TK-10 renal; -23.8% (active) in the assay on ACHN renal; -52.7% (active) in the assay with CAKI-1 renal; -70.5% (active) with A498 renal. The growth in the assay with CCRF-CEM leukemia is 7.22% (active); in the assay with MOLT-4 leukemia it was -3.37% (active).
Regarding `Cn1ncc2c(C(=O)c3ccc(F)cc3)nc(C(C)(C)C)nc21`, the growth is 97.7% in the assay with HCT-15 colon; 104% in the assay with HT29 colon; 89.6% in the assay with SNB-75 CNS; 95.4% in the assay on SNB-19 CNS; 98.6% with U251 CNS; 92.5% in the assay with PC-3 prostate. The growth with SK-MEL-5 melanoma was 100%; in the assay on UACC-62 melanoma, 98%; in the assay on LOX IMVI melanoma, 95.7%; with SK-MEL-28 melanoma, 98%; in the assay with SK-MEL-2 melanoma, 103%; in the assay on EKVX NSCLC, 98.9%. For the same molecule, the growth in the assay on SN12C renal is 96.2%; in the assay with UO-31 renal it was 93.9%; in the assay on TK-10 renal it was 82%; in the assay on ACHN renal it was 99.1%; in the assay on CAKI-1 renal it was 89.5%; in the assay with A498 renal it was 58.4%. Moreover, the figures for the growth in the assay with CCRF-CEM leukemia and with MOLT-4 leukemia were 103% and 92.6%, respectively.
In the case of `CN1CCN(c2ccc(Nc3nc(NCCNS(=O)(=O)c4ccccc4)c4sccc4n3)cc2)CC1`, the growth with HCT-15 colon was 95.2%; with HT29 colon it was 99.6%; in the assay on SNB-75 CNS, 81.5%; with SNB-19 CNS, 98.9%; in the assay on U251 CNS, 103%; with PC-3 prostate, 95.4%. Further, the growth in the assay on SK-MEL-5 melanoma was 97.4%; with UACC-62 melanoma, 96.4%; in the assay with LOX IMVI melanoma, 108%; with SK-MEL-28 melanoma it was 104%; in the assay on SK-MEL-2 melanoma it was 98.6%; in the assay with EKVX NSCLC it was 95.2%. Moreover, the growth in the assay with SN12C renal was 95%; with UO-31 renal it was 81.2%; in the assay on TK-10 renal it was 142%; in the assay with ACHN renal, 101%; with CAKI-1 renal, 76.4%; in the assay on A498 renal it was 101%. Besides, the growth in the assay with CCRF-CEM leukemia was 105%; in the assay with MOLT-4 leukemia, 95.3%.
As for `O=C1Nc2ccc(F)cc2/C1=C\C(=O)c1ccc(NS(=O)(=O)c2ccccc2)cc1`, the growth is 59.7% with HCT-15 colon; 81% in the assay on HT29 colon; 76.1% in the assay on SNB-75 CNS; 95.6% in the assay with SNB-19 CNS; 94.1% in the assay with U251 CNS; 92% in the assay on PC-3 prostate. The growth was 97.3% in the assay with SK-MEL-5 melanoma; 77.7% in the assay with UACC-62 melanoma; 21.4% in the assay with LOX IMVI melanoma; 105% with SK-MEL-28 melanoma; 115% in the assay on SK-MEL-2 melanoma; 82.8% with EKVX NSCLC. Also, the growth in the assay on SN12C renal was 87.2%; in the assay on UO-31 renal, 70%; in the assay on TK-10 renal it was 130%; with ACHN renal, 74.6%; in the assay with CAKI-1 renal, 72.9%; with A498 renal, 115%. The growth in the assay on CCRF-CEM leukemia was 8.68% (active); in the assay with MOLT-4 leukemia, 40.7%.

Source of the values: PubChem BioAssay (NCI).
